Data on 29 targets can be found in the supplement of paper PMC10849652.

About 7,900 targets were measured; listed, in parts, are those with a hit and a random draw of the rest. About 0.6% of all pairs of compound and target were hits.

Sequence of UniProt Q13422 (Q13422 whole entry, looked up): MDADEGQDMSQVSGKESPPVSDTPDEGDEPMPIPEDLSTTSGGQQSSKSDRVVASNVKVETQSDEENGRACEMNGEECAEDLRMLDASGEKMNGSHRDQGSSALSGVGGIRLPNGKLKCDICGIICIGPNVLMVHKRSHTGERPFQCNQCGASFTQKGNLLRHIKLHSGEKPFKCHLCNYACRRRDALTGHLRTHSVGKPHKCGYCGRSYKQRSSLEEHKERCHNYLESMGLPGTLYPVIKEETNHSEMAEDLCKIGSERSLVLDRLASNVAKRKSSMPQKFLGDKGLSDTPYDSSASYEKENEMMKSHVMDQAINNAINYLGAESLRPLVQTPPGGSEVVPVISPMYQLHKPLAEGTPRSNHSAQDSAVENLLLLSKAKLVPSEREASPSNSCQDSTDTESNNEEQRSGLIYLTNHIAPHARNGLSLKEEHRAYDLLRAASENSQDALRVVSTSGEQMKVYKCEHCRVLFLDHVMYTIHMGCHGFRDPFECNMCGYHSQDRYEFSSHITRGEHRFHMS
Sequence of UniProt Q9Y5V3 (Q9Y5V3 whole entry, looked up): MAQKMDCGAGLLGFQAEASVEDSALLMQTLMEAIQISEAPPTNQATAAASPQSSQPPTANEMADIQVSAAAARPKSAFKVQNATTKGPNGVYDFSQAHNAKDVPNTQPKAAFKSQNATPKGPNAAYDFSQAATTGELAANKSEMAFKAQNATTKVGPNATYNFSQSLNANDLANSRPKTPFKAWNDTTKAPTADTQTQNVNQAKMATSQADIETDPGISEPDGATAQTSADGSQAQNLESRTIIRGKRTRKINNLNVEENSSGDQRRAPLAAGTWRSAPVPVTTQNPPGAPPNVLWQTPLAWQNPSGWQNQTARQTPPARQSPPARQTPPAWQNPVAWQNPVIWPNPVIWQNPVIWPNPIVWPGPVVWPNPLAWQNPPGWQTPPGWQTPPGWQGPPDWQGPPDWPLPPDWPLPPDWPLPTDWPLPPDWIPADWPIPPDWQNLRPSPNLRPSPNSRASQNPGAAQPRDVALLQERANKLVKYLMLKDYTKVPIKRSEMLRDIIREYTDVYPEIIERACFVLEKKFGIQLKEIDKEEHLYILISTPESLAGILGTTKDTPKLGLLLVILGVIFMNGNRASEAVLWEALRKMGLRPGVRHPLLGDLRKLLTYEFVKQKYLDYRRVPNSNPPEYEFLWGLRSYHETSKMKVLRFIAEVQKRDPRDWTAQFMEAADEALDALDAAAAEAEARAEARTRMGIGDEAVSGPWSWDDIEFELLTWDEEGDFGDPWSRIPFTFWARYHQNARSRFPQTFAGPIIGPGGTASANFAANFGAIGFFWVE
Sequence of UniProt P07948 (P07948 whole entry, looked up): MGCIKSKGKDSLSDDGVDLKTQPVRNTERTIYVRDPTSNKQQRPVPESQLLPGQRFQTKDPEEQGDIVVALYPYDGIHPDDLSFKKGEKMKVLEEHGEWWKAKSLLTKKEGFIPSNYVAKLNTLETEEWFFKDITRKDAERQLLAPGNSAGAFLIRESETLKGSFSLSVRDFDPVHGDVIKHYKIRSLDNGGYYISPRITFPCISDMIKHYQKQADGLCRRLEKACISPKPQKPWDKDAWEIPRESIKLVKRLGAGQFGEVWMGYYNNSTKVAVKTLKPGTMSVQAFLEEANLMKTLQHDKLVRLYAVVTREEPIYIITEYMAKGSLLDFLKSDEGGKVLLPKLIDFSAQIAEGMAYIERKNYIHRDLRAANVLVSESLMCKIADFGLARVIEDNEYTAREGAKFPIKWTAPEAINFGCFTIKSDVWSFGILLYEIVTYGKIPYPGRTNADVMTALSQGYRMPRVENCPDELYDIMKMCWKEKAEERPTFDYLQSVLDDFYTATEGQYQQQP
Sequence of UniProt O95819 (O95819 whole entry, looked up): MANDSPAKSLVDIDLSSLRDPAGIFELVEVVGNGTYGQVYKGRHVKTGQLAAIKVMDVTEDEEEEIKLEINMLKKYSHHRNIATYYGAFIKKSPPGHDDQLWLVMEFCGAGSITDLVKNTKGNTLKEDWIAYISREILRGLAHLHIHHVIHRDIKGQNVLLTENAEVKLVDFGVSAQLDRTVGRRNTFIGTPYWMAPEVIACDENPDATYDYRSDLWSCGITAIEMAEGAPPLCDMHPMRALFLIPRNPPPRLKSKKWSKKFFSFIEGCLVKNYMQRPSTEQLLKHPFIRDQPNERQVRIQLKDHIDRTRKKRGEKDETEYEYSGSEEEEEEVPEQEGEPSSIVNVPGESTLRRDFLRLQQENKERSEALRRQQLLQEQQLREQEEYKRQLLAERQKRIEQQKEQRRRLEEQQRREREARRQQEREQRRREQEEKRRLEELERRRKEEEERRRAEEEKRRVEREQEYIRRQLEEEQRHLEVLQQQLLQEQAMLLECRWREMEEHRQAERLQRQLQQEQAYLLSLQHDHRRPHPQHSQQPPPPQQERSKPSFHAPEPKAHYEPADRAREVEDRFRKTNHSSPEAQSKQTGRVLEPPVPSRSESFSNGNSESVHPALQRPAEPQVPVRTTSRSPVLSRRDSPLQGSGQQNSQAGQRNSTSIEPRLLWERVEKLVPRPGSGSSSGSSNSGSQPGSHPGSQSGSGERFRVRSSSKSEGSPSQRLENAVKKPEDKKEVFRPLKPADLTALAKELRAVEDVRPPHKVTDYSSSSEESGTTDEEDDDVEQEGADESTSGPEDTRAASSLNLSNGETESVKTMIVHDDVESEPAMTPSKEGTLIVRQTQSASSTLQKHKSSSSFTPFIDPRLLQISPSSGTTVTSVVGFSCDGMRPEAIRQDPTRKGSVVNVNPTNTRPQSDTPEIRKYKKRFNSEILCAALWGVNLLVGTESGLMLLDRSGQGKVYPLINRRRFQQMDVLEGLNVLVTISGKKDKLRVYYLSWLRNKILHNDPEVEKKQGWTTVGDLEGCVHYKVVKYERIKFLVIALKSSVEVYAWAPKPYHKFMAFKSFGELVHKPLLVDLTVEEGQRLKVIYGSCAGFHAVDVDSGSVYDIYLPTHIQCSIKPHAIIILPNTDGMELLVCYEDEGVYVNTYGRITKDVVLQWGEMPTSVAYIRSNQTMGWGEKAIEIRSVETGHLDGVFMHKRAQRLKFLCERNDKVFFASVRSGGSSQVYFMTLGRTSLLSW
Sequence of UniProt Q9UPY8 (Q9UPY8 whole entry, looked up): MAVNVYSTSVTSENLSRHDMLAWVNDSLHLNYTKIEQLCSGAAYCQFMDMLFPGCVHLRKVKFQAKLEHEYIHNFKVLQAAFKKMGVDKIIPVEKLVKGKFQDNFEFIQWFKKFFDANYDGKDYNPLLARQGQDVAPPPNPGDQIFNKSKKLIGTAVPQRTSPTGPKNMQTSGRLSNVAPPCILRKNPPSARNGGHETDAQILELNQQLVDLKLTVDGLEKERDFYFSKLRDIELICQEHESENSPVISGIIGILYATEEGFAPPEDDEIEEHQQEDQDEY
Sequence of UniProt Q9NVC6 (Q9NVC6 whole entry, looked up): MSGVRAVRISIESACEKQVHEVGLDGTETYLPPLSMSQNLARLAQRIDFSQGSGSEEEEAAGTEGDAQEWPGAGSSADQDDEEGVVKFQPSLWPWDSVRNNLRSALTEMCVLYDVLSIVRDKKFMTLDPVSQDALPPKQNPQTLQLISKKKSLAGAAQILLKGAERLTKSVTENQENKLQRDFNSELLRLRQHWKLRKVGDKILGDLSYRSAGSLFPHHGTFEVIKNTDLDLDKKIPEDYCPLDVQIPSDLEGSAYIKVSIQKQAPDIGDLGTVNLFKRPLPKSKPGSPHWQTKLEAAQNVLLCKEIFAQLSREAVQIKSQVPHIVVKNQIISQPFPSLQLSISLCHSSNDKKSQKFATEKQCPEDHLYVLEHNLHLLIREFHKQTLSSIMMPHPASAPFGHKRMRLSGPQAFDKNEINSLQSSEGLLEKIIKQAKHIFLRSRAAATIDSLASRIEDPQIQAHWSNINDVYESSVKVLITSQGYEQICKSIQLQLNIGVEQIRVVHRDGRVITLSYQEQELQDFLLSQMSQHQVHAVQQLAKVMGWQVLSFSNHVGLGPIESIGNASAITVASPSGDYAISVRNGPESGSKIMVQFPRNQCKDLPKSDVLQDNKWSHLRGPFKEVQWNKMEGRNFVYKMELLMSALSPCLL
Sequence of UniProt P51884 (P51884 whole entry, looked up): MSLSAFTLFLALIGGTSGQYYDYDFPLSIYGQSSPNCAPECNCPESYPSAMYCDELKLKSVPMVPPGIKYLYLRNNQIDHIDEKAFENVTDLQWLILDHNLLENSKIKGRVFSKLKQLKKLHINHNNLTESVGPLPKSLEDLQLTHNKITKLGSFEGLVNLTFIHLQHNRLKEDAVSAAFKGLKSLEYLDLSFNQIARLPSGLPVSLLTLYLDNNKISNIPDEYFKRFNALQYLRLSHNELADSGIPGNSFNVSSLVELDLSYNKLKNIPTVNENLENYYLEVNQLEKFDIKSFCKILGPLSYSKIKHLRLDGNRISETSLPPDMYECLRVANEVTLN
Sequence of UniProt Q13163 (Q13163 whole entry, looked up): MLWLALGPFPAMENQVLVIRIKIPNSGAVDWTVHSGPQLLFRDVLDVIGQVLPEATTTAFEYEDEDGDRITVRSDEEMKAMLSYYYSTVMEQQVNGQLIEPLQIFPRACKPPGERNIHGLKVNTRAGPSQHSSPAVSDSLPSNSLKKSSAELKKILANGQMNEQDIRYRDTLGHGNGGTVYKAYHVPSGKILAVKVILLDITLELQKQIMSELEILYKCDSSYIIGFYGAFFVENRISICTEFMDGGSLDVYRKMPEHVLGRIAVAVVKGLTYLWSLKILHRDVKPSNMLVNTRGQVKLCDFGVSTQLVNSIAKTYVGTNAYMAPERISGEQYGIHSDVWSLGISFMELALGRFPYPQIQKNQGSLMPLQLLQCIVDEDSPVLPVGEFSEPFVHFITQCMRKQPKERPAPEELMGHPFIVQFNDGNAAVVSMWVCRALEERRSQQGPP
Sequence of UniProt O15243 (O15243 whole entry, looked up): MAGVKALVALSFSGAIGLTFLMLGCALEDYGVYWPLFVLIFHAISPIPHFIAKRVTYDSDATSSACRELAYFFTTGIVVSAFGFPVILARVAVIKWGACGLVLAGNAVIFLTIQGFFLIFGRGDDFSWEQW

Compound in one assay: Cc1ncc(-c2ccnc(Nc3ccc(S(C)(=O)=O)cc3)n2)n1C(C)C
Briefly: log2 fold change, soluble protein after heating vs DMSO (PISA); higher = thermal stabilisation; K562 cells, 10 uM, 30 min; active = over 0.2 and 3.5 SD of the protein, either way, in both replicates (recomputed). An outline of the steps: (§1)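 Soluble protein was quantified by TMTpro 16plex LC-MS/MS after channel sums were equalised. It was obtained as the supernatant after 21,000xg for 90 min from pooled aliquots of K562 cells (2×10^6 cells/mL, 10 μM compound, 30 min) heated for 3 min across 48°C-58°C and extracted in PBS with 0.5% NP-40 at 4°C. Thermal stability values are relative to control samples and come from duplicates. They are given as log2 fold changes.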
As for MAP4K4 isoform 6 (UniProt O95819), the log2 fold change was 0.008 (inactive).

Consider INTS5 (UniProt Q6P9B9), for which the log2 fold change was 0.167 (inactive).

In the case of ITGA2B (UniProt P08514), the log2 fold change is -0.151 (inactive). The same measure, in the same setting: the value for MAP4K2 (UniProt Q12851) was -0.13 (inactive).

Turning to LYN isoform 2 (UniProt P07948), the log2 fold change was -0.006 (inactive). For the target MAP3K20 isoform 2 (UniProt Q9NYL2), the log2 fold change is -0.07 (inactive). In the case of MAPRE3 isoform 2 (UniProt Q9UPY8), the log2 fold change was -0.118 (inactive). Still for that read-out and setting: the value for MED29 (UniProt Q9NX70) was -0.14 (inactive); that for MARCHF3 (UniProt Q86UD3) was 0.036 (inactive).

Regarding LOX (UniProt P28300), the log2 fold change is 0.12 (inactive). With ILF3 (UniProt Q12906), the log2 fold change was 0.364 (inactive). For MAGED1 isoform 2 (UniProt Q9Y5V3), the log2 fold change was -0.082 (inactive). On to LUM (UniProt P51884), for which the log2 fold change was 0.257 (inactive). Same read-out and setting: to IKZF1 isoform 2 (UniProt Q13422) belongs 0.043 (inactive); to MAP4 isoform 5 (UniProt P27816), 0 (inactive). Take MED17 (UniProt Q9NVC6): the log2 fold change was -0.108 (inactive).

Compound in another assay: Cn1cc(-c2ccc3c(c2)CCN3C(=O)Cc2cccc(C(F)(F)F)c2)c2c(N)ncnc21
Described as above. An outline of the steps: as §1
In the case of MAP4K4 isoform 6 (UniProt O95819), the log2 fold change was 0.1 (inactive).

For the target ITGA2B (UniProt P08514), the log2 fold change is -0.122 (inactive). Consider MAP4K2 (UniProt Q12851), for which the log2 fold change was -0.135 (inactive). As for LYN isoform 2 (UniProt P07948), the log2 fold change is 0 (inactive). Consider ING5 (UniProt Q8WYH8), for which the log2 fold change is 0.164 (inactive).

For IKZF1 (UniProt R9R4D9), the log2 fold change is -0.044 (inactive).

MAPRE3 isoform 2 (UniProt Q9UPY8): the log2 fold change was -0.028 (inactive). As for LRRFIP1 isoform 4 (UniProt Q32MZ4), the log2 fold change is -0.226 (inactive). Consider MFSD12 isoform 3 (UniProt Q6NUT3), for which the log2 fold change is -0.124 (inactive). Consider LEPROT (UniProt O15243), for which the log2 fold change was -0.193 (inactive). Regarding MAGED1 isoform 2 (UniProt Q9Y5V3), the log2 fold change is 0.111 (inactive). For LUM (UniProt P51884), the log2 fold change was 0.177 (inactive). With IGFBP6 (UniProt P24592), the log2 fold change is 0.152 (inactive). For the target MAML1 (UniProt Q92585), the log2 fold change was 0.087 (inactive). With IGFBP3 isoform 2 (UniProt P17936), the log2 fold change is 0.106 (inactive). KIF13A isoform 4 (UniProt Q9H1H9): the log2 fold change was 0.069 (inactive). In the case of LRFN1 (UniProt Q9P244), the log2 fold change was 0.178 (inactive). Same read-out and setting: the value for LSR isoform 3 (UniProt Q86X29) was 0.026 (inactive); that for MAP2K5 (UniProt Q13163) was 0.06 (inactive). Still for that read-out and setting: to IKZF1 isoform 2 (UniProt Q13422) belongs -0.026 (inactive). Same read-out and setting: the value for KIZ (UniProt Q2M2Z5) was -0.446 (inactive). Consider MED17 (UniProt Q9NVC6), for which the log2 fold change is -0.033 (inactive).
